NIH3T3 tox = kills NIH 3T3 cells | NIH 3T3 viability, CellTiter-Glo ATP luminescence, 48-72 h | AID 1345082 | hit rate 4.3% among 94,000 | Potency, µM (series often up to 96.7 µM), usual class: inhibitors; further: nearly all actives have a fitted effect of over 55% in size
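Cells were seeded at 400 per well, treated with pin-transferred compound, and kept 48 or 72 hr at 37 °C before CellTiter-Glo addition and luminescence imaging of cellular ATP.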
HEK293 tox = HEK 293 cell cytotoxicity; hit rate 6.6% among 94,000; Potency, µM (titrated, usually from 115 µM), actives largely listed as inhibitors; HEK 293 viability, ATP luminescence (CellTiter-Glo), 48-72 h; AID 1345083; further: nearly all actives have a fitted effect of over 60% in size
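Luminescence from cellular ATP, measured with CellTiter-Glo, indicates HEK 293 viability. Cells plated at 250 cells/well are treated with compound for 48 or 72 hr at 37 degree Celsius before reagent addition.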
GPT2 inh = inhibitors of human GPT2 alanine aminotransferase. Q8TD30. Recombinant GPT2, coupled pyruvate oxidase/HRP Amplex Red fluorescence. Potency, µM (series often up to 57.7 µM), usual class: inhibitors. hit rate 0.25% among 100,000. AID 1671188; further: nearly all actives have a fitted effect of over 60% in size
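Inhibition is scored from Amplex Red fluorescence generated when pyruvate oxidase and HRP act on pyruvate released by GPT2. Reactions contain 10ng/uL enzyme, 250uM a-KG and 2mM L-alanine and run 30 min at room temperature.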
hNpr1 antagonist = human Npr1 receptor antagonism; P16066; HEK293 hNpr1 GloSensor cGMP, ANP-stimulated luminescence; Potency, µM (titrated, usually from 46.3 µM), actives largely listed as inhibitors; hit rate 1.6% among 76,000; calls by dose curve; further: nearly all actives have a fitted effect of over 60% in size
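Compound pre-incubated 30 min at room temperature on GloSensor-loaded HEK293 cells stably carrying hNpr1 and the pGS-40F cGMP biosensor. Stimulation uses hNppA at 0.1 nM final; luminescence is taken at baseline and 20 min post-agonist.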
Luciferase inh = blocks purified firefly luciferase enzyme activity; P08659; purified P. pyralis luciferase, luminescence, biochemical; Potency, µM (top dose mostly 115 µM), usual class: inhibitors; hit rate 2.5% among 76,000; AID 1347043; further: nearly all actives have a fitted effect of over 65% in size
Target sequence (P08659 whole entry, looked up): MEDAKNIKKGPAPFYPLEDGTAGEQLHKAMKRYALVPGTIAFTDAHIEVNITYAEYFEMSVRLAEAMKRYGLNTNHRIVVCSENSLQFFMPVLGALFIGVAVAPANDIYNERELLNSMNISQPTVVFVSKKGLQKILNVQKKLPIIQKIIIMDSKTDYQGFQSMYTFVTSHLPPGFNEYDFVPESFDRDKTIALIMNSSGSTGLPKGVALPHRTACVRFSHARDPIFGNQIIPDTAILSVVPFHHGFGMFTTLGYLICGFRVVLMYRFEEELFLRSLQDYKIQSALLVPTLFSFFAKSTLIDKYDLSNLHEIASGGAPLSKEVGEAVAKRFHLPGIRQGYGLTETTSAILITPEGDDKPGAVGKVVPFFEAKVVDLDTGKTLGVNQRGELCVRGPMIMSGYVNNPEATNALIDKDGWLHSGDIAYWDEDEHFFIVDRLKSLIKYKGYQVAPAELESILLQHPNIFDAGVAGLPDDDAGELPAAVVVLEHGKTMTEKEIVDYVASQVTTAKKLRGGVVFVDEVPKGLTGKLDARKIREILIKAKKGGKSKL
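Biochemical qHTS: compound (6-point titration) added to 10uM D-luciferin plus 10uM ATP in Tris acetate pH 7.5 buffer with Mg, Tween-20 and BSA, then purified enzyme at 10nM; light output imaged.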
A number is an active result; 0 = inactive; ? = inconclusive; - = no result given; ! = repeats disagree. Rows were chosen to be rich in hits. Some 10% of all compounds tested hit in one or more screens of this group. Unless noted, the call rests on the fitted dose curve; in most records, active means well fitted curve in the direction sought with a large enough effect; inconclusive means small, poorly fitted or top-dose-only effect, or another doubt; inactive means no such curve, though single readings can be large; an effect the other way counts as inactive or inconclusive.

SMILES	NIH3T3 tox	HEK293 tox	GPT2 inh	hNpr1 antagonist	Luciferase inh
CC(C)c1cccc(NC(=O)CN2C(=O)C(c3ccccc3)=NC23CCCC3)c1	?	35µM	0	?	0
O=C(Nc1cccc(Cl)c1)c1nc2cccnc2n(Cc2ccccc2)c1=O	0	?	0	-	-
COc1ccc(Cl)cc1C(=O)N1CCC(Oc2nccnc2N(C)C)C1 (configuration not stated)	0	?	0	0	?
COC(=O)[C@@H]1Cc2c([nH]c3ccccc23)[C@H]2C[C@@H](N3CCOCC3)C[C@@H](c3ccc(F)cc3)N21	?	?	0	0	0
OC[C@@H]1CNC[C@H]1C1CCN(Cc2ccncc2F)CC1	0	0	0	0	0
O=C(Cc1cccc(Cl)c1)NC1CCCN(c2ccc3nnc(-c4ccccc4)n3n2)C1 (configuration not stated)	35µM	35µM	-	-	-
Fc1ccc2nc([C@H]3CCN(C4CCC4)C3)[nH]c2c1	?	?	?	40µM	5µM
O=C(c1ccc2[nH]ccc2c1)N1CCCN(c2cc(-c3ccc(F)cc3)[nH]n2)CC1	0	?	?	?	0
O=C(NCCC1=CCCCC1)c1ccc(Cn2ccn3nc4c(c3c2=O)CCCC4)cc1	?	40µM	0	0	0
COc1ccc(CN2CC3(Cc4ccccc4NC3=O)C2)cc1	0	0	0	-	-
CC(C)(CN1CCOCC1)NC(=O)c1csc2nc(-c3ccc(F)cc3)cn12	0	?	0	0	0
O=c1c2nc(Nc3ccc(C(F)(F)F)cc3)ccc2ncn1C1CC1	?	?	?	0	63µM
N[C@H]1CO[C@H]2[C@@H]1OC[C@@H]2n1cc(-c2ccccn2)nn1	?	126µM	?	0	0
CC(=O)NC1CCN(c2ccc3nnc(C)n3n2)CC1	?	0	-	-	-
CC(C)Cn1c(=O)c(C(=O)NC(C)C)nc2cccnc21	0	0	0	-	-
O=C1c2c(nc(COc3cccc(Cl)c3)n2Cc2ccccc2)NCCN1CC1CC1	?	100µM	0	0	0
CN1CCN(C(=O)c2ccnc(-c3nnc4ccc(N(C)c5ccccc5)nn34)c2)CC1	10µM	0	0	0	0
COCCOC1CCN(C(=O)c2sc(C)nc2C)CC1	0	0	0	0	35.5µM
COc1ccccc1C(=O)NC1CCN(C(=O)c2ccc(-c3ccccc3OC)cc2)CC1	?	?	0	-	-
O=C(Nc1cnc(-c2cccc(Cl)c2)nc1)c1ccc(F)cc1Cl	?	?	0	?	11µM
COc1ncccc1-c1n[nH]c2c1CC(=O)N(Cc1ccccc1)C2	25µM	0	0	0	0
CC1=C[C@@H](CN2CCOCC2)[C@H](C(C)C)C[C@H]1Cc1nnc(-c2ccccc2)o1	?	89µM	0	0	0
COc1cccc(CNC(=O)c2cc(-c3ccsc3)c3nncn3n2)c1	?	?	0	-	-
COc1ccc(CN2CCN(c3ncnc4c3CCC4)CC2CCO)c(C)c1C (configuration not stated)	?	10µM	0	0	0
N#Cc1cccc(-c2cn3c(n2)N(C(=O)c2cccs2)CCC3)c1	0	?	0	0	?
SMILES	NIH3T3 tox	HEK293 tox	GPT2 inh	hNpr1 antagonist	Luciferase inh
CC(=O)NC1(C)CCN(Cc2cccc(Nc3cccc(Cl)c3)c2)C1 (configuration not stated)	45µM	71µM	0	?	?
Cc1ccc(-c2cc3c(=O)n(CCNC(=O)c4ccc(Cl)cc4)ccn3n2)c(C)c1	?	40µM	0	0	0
O=C(NC1CCCN(c2cc(-c3ccc(F)cc3)[nH]n2)C1)c1ccccn1 (configuration not stated)	?	?	0	0	?
O=C(Nc1cccc(-c2ccc(N3CCOCC3)nn2)c1)Nc1ccc(F)cc1F	?	?	0	0	2µM
CSc1ccc(-c2cccc(CN3CCC(N[S+](=O)([O-])c4ccccc4)CC3)c2)cc1	16µM	28µM	-	-	-
COc1ccc(Nc2ccnc(N3CCN(C(=O)c4ccc(C)cc4)CC3)n2)cc1	32µM	13µM	0	-	-
Cc1cnc(CC2CCN(S(=O)(=O)c3cccc(F)c3)C2)n1C(C)C (configuration not stated)	0	?	0	0	0
OCC1(CN2CCCC2)CCN(Cc2c(Cl)cccc2Cl)CC1	?	?	0	0	0

Compound activity (PubChem BioAssay)
